# Sampled rows, rich in hits. Any-hit rate of the full collection: about 2.1%.
# ROS inducer – cancer cell ROS induction. ROS induction (% of piperlongumine), % at 10 µM. 2% of 46,000 active. U2OS ROS induction, H2DCF-DA fluorescence; in the data active = ROS induction above about 79%, passing the limit was not always enough; inconclusive = no clear call, values can overlap the other calls;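 also: 0% = DMSO vehicle median and 100% = reference compound median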
# YB-1 expr inh – YB-1 expression inhibition. U2OS, qRT-PCR YB-1 vs CDIP delta delta Cp, 16 h; hits give high values; zero = DMSO, each unit about twofold. delta delta Cp (YB-1 minus CDIP) (test concentration not listed). 0.37% of 30,000 active;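 active = delta delta Cp rounded down to an integer at or above 3, about 3 SD of DMSO wells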;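 also: higher means less YB-1 transcript or more CDIP transcript relative to DMSO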
# PD-1 reverse act – activators reversing PD-1 mediated T-cell inhibition; primary human CD4 T cells, PD-L1 beads, CellTiter-Glo 96 h; activation, % (no concentration beside the values); 29,000 tested, under 10 active; AID 2316; call rule not given here;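 also: 0% = median vehicle wells and 100% = positive control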
# Numbers without * were called inactive; ? = inconclusive; . = no result given.
SMILES,ROS inducer,YB-1 expr inh,PD-1 reverse act
Cc1noc(C)c1S(=O)(=O)Nc1cccc2c1O[C@H](CN(C)Cc1ccc(-c3ccccc3)cc1)[C@H](C)CN([C@@H](C)CO)C2=O,122*,0.14,-1
O=C(COc1ccc(Br)cc1)NCC1CCCO1 (centres undefined),6,9.5*,0
Cc1cc2nc(SCC(=O)NN)[nH]c2cc1C,-26,0.054,0
CS(=O)(=O)N(CC(=O)Nc1ccc(F)c(F)c1)c1ccccc1Br,19,.,-1
NC(=O)COc1ccc(/C=N/NC(=O)c2ccccc2O)cc1,-7,0.38,.
CCNc1nc(NC(C)(C)C)nc(N(C#N)CC(=O)OC)n1,-45,.,-1
O=S(=O)(NCC1CCCO1)c1ccc(Br)cc1 (centres undefined),30,-0.14,2
C[C@@H]1CCCCO[C@@H](CN(C)C(=O)C2CCCCC2)[C@@H](C)CN([C@H](C)CO)C(=O)c2cc(NC(=O)Nc3cccc4ccccc34)ccc2O1,102*,-0.12,-1
Clc1ccc(CSc2ncccn2)cc1,94*,.,.
C[C@H]1CN([C@@H](C)CO)C(=O)c2cccc(NC(=O)CCCCCC(=O)Nc3ccccc3N)c2O[C@H]1CN(C)C,-13,-0.52,2
C[C@@H]1CN([C@@H](C)CO)C(=O)c2cccc(NS(=O)(=O)c3cccs3)c2O[C@@H]1CN(C)Cc1ccc(-c2ccccc2)cc1,37,-0.35,.
CC(C)(C)NC(=S)NCc1ccccc1,-8,.,.
Cc1cc(Cl)ccc1N(CC(=O)Nc1c(C)n(C)n(-c2ccccc2)c1=O)S(C)(=O)=O,1,.,3
C[C@@H]1CN([C@@H](C)CO)C(=O)c2cccc(NC(=O)Nc3ccccc3)c2O[C@@H]1CN(C)S(C)(=O)=O,25,0.24,-1
COc1ccc(-c2cc(C(F)F)n3ncc(C(=O)Nc4cccc(NC(C)=O)c4)c3n2)cc1,155*,.,0
C[C@@H]1CN([C@@H](C)CO)C(=O)c2cccc(NC(=O)CCCCCC(=O)Nc3ccccc3N)c2O[C@H]1CN(C)Cc1ccc(Oc2ccccc2)cc1,133*,-0.27,-4
CCOC(=O)c1c(C(C)(C)C)oc2ccc(OCc3ccc(C(=O)OC)cc3)cc12,-8,.,.
CCc1cccc(NC(=O)C2CCN(c3nn4c(=O)cc(C)nc4s3)CC2)c1,-6,.,.
O=C(Nc1cc(C(=O)Nc2ccccc2O)cc(C(=O)Nc2ccccc2O)c1)c1ccccc1,97*,.,.
COc1ccc(S(=O)(=O)Nc2ccc3c(c2)C(=O)N([C@@H](C)CO)C[C@H](C)[C@@H](CN(C)Cc2ccc(-c4ccccc4)cc2)O3)cc1,128*,0.084,1
COc1cc(Br)cc(/C=N/N(CCO)C2=NS(=O)(=O)c3ccccc32)c1OC,115*,.,.
O=C(NCCc1nc2ccccc2[nH]1)c1ccc(-c2ccccc2)cc1,3,.,0
COc1ccc([Si](C)(C)[C@@H]2[C@@H](CCO)O[C@]3(C(=O)N(Cc4ccc(N5CCC5=O)cc4)c4ccccc43)[C@H]2C)cc1,128*,0.026,.
N#Cc1c(N)nc(SCC(=O)c2ccc3ccccc3c2)c(C#N)c1-c1cccc(F)c1,23,.,.
COc1ccc([Si](C)(C)[C@@H]2[C@@H](CCO)O[C@]3(C(=O)N(Cc4ccccc4)c4ccc(N5C(=O)c6cccc7cccc5c67)cc43)[C@H]2C)cc1,?,-0.18,.
SMILES,ROS inducer,YB-1 expr inh,PD-1 reverse act
C=C1C(=O)O[C@H]2[C@H]1[C@H](O)CC(=C)[C@@H]1CC(=O)C(C)[C@H]21 (some centres undefined),?,-0.13,-7
CC1C2CC(C(S(=O)(=O)N3CCOCC3)C2=O)C1(C)C (centres undefined),115*,-0.19,0
COC(=O)c1cc2c(=O)n3ccccc3nc2n(C(C)C)c1=N,-4,.,.
COc1cc2cc(C)nc(Cc3cccc4ccccc34)c2cc1OC,64,0.12,-2
COC(=O)C(CC#Cc1ccc2c(c1)[C@]1(C(=O)N2)[C@H](c2ccccc2OCCO)N2[C@H](c3ccccc3)[C@H](c3ccccc3)OC(=O)[C@H]2[C@@H]1C(=O)N1CCN(c2ncccn2)CC1)C(=O)OC,99*,-0.15,.
C=C1C(=O)O[C@@H]2[C@H]1[C@H](O)C[C@]1(C)[C@@H](O)CC=C(C)[C@@H]21,34,-0.00055,-3
O=C(c1ccccc1)N1N=C2CCCCC2C1(O)C(F)(F)F (centres undefined),-13,.,.
CN1C2=C(C(=O)CC(C)(C)C2)C(c2ccccc2OCC(=O)Nc2ccc(F)cc2)C2=C1CC(C)(C)CC2=O,134*,.,0
CC(C)[C@@H]1C=C(C(=O)O)O[C@H](OCc2ccc(CO)cc2)C1,6,0.071,.
COC(=O)c1c(NC(=O)COc2cccc(Cl)c2)sc2c1CCC2,7,.,-1
COc1ccccc1C(=O)CSc1nnc(-c2ccccc2Cl)n1-c1ccccc1,56,.,4
COc1ccc(C)cc1NC(=O)CN(c1ccc(I)cc1)S(C)(=O)=O,-5,.,-6
C=C1C(=O)O[C@H]2[C@H]1[C@@H](OC(=O)C(C)(O)CCl)C(OC(C)=O)/C(C(=O)OC)=C\CC[C@@]1(C)O[C@H]21 (some centres undefined),69,-0.17,-12
Cc1noc(C)c1S(=O)(=O)Nc1cccc2c1O[C@@H](CN(C)Cc1ccc(-c3ccccc3)cc1)[C@@H](C)CN([C@@H](C)CO)C2=O,-1,0.16,1
C[C@H](CO)N1C[C@H](C)[C@H](CN(C)C(=O)Nc2ccc3c(c2)OCO3)Oc2c(NC(=O)Nc3ccc(C(F)(F)F)cc3)cccc2C1=O,23,-0.59,-3
C=CCN1C(=O)/C(=C/c2cc(C)n(CCOC)c2C)C(=O)NC1=S,102*,-0.023,2
C[C@@H]1CCCCO[C@@H](CN(C)Cc2ccc(C(F)(F)F)cc2)[C@@H](C)CN([C@H](C)CO)C(=O)c2cc(NC(=O)CCC(F)(F)F)ccc2O1,155*,0.14,0
C[C@@H]1CN([C@@H](C)CO)C(=O)CCCn2nncc2CO[C@@H]1CN(C)Cc1ccc(-c2ccccc2)cc1,91*,-0.14,.
Cc1ccc(-n2ncc3c2ncn2nc(Cc4ccccc4)nc32)cc1,7,.,.
CC(=O)OCC(=O)[C@@]1(O)[C@H](C)C[C@H]2[C@@H]3CCC4=CC(=O)C=C[C@]4(C)[C@@]3(F)[C@@H](O)C[C@@]21C,9,0.23,-3
CCN1C(=S)NC2c3cc(Br)ccc3OC1(C)C2C(=O)Nc1ccc(Cl)cc1 (centres undefined),-4,.,.
C[C@@H]1CN([C@H](C)CO)C(=O)Cc2cc(NS(=O)(=O)c3ccc(Cl)cc3)ccc2O[C@@H]1CN(C)Cc1ccc(C(F)(F)F)cc1,2,-0.038,-5
CCOC(=O)c1oc2ccc3c(c2c1C)C(=O)CC(C)(C)O3,4,.,.
C[C@@H]1CN([C@H](C)CO)C(=O)Cc2cc(NC(=O)Cc3cn(C)c4ccccc34)ccc2O[C@@H]1CN(C)Cc1ccc(C(=O)Nc2ccccc2N)cc1,86*,-0.23,-2
C[C@H]1CN([C@@H](C)CO)C(=O)c2cc(NC(=O)Cc3cn(C)c4ccccc34)ccc2O[C@@H]1CN(C)Cc1ccc(C(F)(F)F)cc1,122*,-0.46,.
C[C@@H]1CN([C@@H](C)CO)C(=O)Cc2cc(NS(=O)(=O)c3ccc(F)cc3)ccc2O[C@@H]1CN(C)Cc1ccc(C(F)(F)F)cc1,28,0.017,-3
O=P(CCNCc1cccnc1)(c1ccccc1)c1ccccc1,6,.,.

# Bioassay records: PubChem, Broad Institute
